Reference: PubChem BioAssay AID1159580 (chemical genetic matrix, 2015)
Values joined by “and” are separate entries in the source; they are usually repeats but may differ in a detail not shown here. Identical values can stand only once. Among all 5,500 compounds or so, about 2,000 (36%) were called active. Not shown: some 18% with an inconclusive outcome. No stated cut-off is given here; in the data, active means normalized growth mostly below about 0.91 (no sharp cut-off); inconclusive means no clear call, values can overlap the other calls; inactive means mostly above about 0.92. The list shows a part of the results.

Assay: chemical genetic growth profiling, strain panel (AID 1159580);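 further: tested at 20 µM; growth read once vehicle control cultures reached saturation at 30 °C; 1 = growth at the plate median or of vehicle wells; lower values mean less growth of the strain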
Details: S. cerevisiae deletion strains, growth OD

Measured: normalized growth

Cn1c(=O)[nH]c2ncn(C)c2c1=O
inactive: locus YAL013W, strain DEP1, active compounds read low 1.01 | locus YAL021C, strain ccr4, active compounds read low 1.06 | locus YAL026C, strain drs2, active compounds read low 0.985 | locus YAL030W, strain snc1, active compounds read low 0.981 | locus YAL040C, strain CLN3, active compounds read low 0.958 | locus YBL061C, strain skt5, active compounds read low 0.99 | locus YBR009C, strain hhf1, active compounds read low 0.995 | locus YBR021W, strain FUR4, active compounds read low 1.04 | locus YBR023C, strain chs3, active compounds read low 1 | locus YBR171W, strain sec66, active compounds read low 0.95 | locus YBR229C, strain ROT2, active compounds read low 1.01 | locus YBR231C, strain swc5, active compounds read low 0.962 | locus YBR279W, strain paf1, active compounds read low 0.993 | locus YCL011C, strain gbp2, active compounds read low 0.966 | locus YCL016C, strain dcc1, active compounds read low 1.03 | locus YCL029C, strain bik1, active compounds read low 0.996 | locus YCL061C, strain MRC1 (second series), active compounds read low 1.01 | locus YCL061C, strain MRC1, active compounds read low 0.995 | locus YCL069W, strain vba3, active compounds read low 0.968 | locus YCR088W, strain abp1, active compounds read low 0.966 | locus YDL005C, strain med2, active compounds read low 0.962 | locus YDL035C, strain GPR1, active compounds read low 1.02 | locus YDL040C, strain nat1, active compounds read low 0.962 | locus YDL074C, strain BRE1, active compounds read low 1.05 | locus YDL101C, strain DUN1, active compounds read low 1.01 | locus YDL134C, strain PPH21, active compounds read low 1.02 | locus YDL185W, strain tfp1, active compounds read low 0.996 | locus YDL192W, strain arf1, active compounds read low 0.993 | locus YDR001C, strain nth1, active compounds read low 0.968 | locus YDR069C, strain doa4, active compounds read low 0.949 | locus YDR101C, strain arx1, active compounds read low 1 | locus YDR137W, strain rgp1, active compounds read low 0.988 | locus YDR150W, strain NUM1, active compounds read low 1.02 and 0.997 | locus YDR159W, strain sac3, active compounds read low 0.939 | locus YDR162C, strain NBP2, active compounds read low 1 | locus YDR195W, strain ref2 0.95 | locus YDR297W, strain sur2, active compounds read low 0.959 | locus YDR318W, strain mcm21, active compounds read low 0.992 | locus YDR334W, strain swr1, active compounds read low 0.975 | locus YDR335W, strain msn5, active compounds read low 0.978 | locus YDR363W, strain ESC2, active compounds read low 1.01 | locus YDR388W, active compounds read low 0.989 | locus YDR392W, strain spt3, active compounds read low 0.937 | locus YDR502C, strain sam2, active compounds read low 0.993 | locus YEL003W, strain gim4, active compounds read low 0.972 | locus YEL037C, strain rad23, active compounds read low 0.968 | locus YEL061C, strain CIN8 (second series), active compounds read low 0.959 | locus YEL061C, strain CIN8, active compounds read low 1.01 | locus YER002W, strain NOP16, active compounds read low 1.01 | locus YER015W, strain faa2, active compounds read low 0.98 | locus YER016W, strain bim1, active compounds read low 0.967 | locus YER110C, active compounds read low 0.996 | locus YER111C, strain swi4, active compounds read low 0.98 | locus YER155C, strain BEM2 (second series), active compounds read low 0.959 | locus YER155C, strain BEM2, active compounds read low 1.02 | locus YER167W, strain BCK2, active compounds read low 1.01 | locus YFR010W, strain ubp6, active compounds read low 0.962 | locus YGL078C, strain dbp3, active compounds read low 0.989 | locus YGL086W, strain mad1, active compounds read low 1 | locus YGL167C, strain pmr1, active compounds read low 0.982 | locus YGL173C, strain kem1, active compounds read low 0.97 | locus YGL227W, strain vid30, active compounds read low 0.967 | locus YGL240W, strain doc1, active compounds read low 0.958 | locus YGL248W, strain PDE1, active compounds read low 1.01 | locus YGL253W, strain hxk2, active compounds read low 0.958 | locus YGR078C, strain PAC10, active compounds read low 1.02 and 0.978 | locus YGR135W, strain pre9, active compounds read low 0.992 | locus YGR229C, strain SMI1, active compounds read low 1.02 | locus YGR252W, strain gcn5, active compounds read low 0.981 | locus YHR013C, strain ard1, active compounds read low 0.986 | locus YHR027C, strain rpn1, active compounds read low 0.98 | locus YHR030C, strain SLT2, active compounds read low 1 | locus YHR079C, strain IRE1 (second series), active compounds read low 0.987 | locus YHR094C, strain hxt1, active compounds read low 0.992 | locus YHR129C, strain ARP1, active compounds read low 1.02 | locus YHR142W, strain chs7, active compounds read low 0.987 | locus YHR200W, strain rpn10, active compounds read low 0.993 | locus YIL066C, strain RNR3, active compounds read low 1.01 | locus YIL073C, strain SPO22, active compounds read low 1 | locus YIL125W, strain kgd1, active compounds read low 0.994 | locus YIR030C, strain dcg1, active compounds read low 1 | locus YJL092W, strain hpr5, active compounds read low 0.971 | locus YJL095W, strain BCK1 (second series), active compounds read low 0.973 | locus YJL095W, strain BCK1, active compounds read low 1.02 | locus YJL115W, strain asf1, active compounds read low 0.969 | locus YJL129C, strain trk1, active compounds read low 0.967 | locus YJL134W, strain LCB3, active compounds read low 1 | locus YJL154C, strain vps35, active compounds read low 0.969 | locus YJL164C, strain tpk1, active compounds read low 1 | locus YJL166W, strain qcr8, active compounds read low 0.972 | locus YJL168C, strain set2, active compounds read low 0.99 | locus YJL187C, strain SWE1 (second series), active compounds read low 1.01 | locus YJL187C, strain SWE1, active compounds read low 0.986
